Among all 31,000 sequences or so, about 1,400 (4.5%) were called active. The sample as a whole holds a higher share of actives than the screen did. Unmarked numbers belong to inactive results.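 How the source made its calls: active means median seed-adjusted z-score above 1 or below -1; inactive means the rest.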
assay: Novel Modifiers of Survival Motor Neuron (SMN) Protein: Gene Identification via Genome-wide siRNA Screen; conditions: HEK293T SMN2-luciferase reporter, siRNA knockdown, 72 h; actives lie on both sides;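 further: luminescence tracks full-length SMN protein made from the SMN2 reporter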
Outline: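 siRNA screen, 10418 genes ×3 siRNAs; 1 pmol/well, lipid reverse transfection into HEK293T SMN2-luc reporter line. 72 h, 37 °C, 5% CO2; ONE-Glo readout. Data: neg-ctrl normalized, log10, MAD; hit = MAD >1.0 or < -1.0.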

Sequence | median seed-adjusted z-score
CCAUCACCCGUGAAGAGAATT against CRYAB | 0.354
CUACGGCUUUGGAGAUAUATT against RECQL | -0.905
CGUUGUCACUGAGAUCACATT against AVIL | -0.127
GCCUCAUCGUUCUGCAGAATT against ZNF628 | -0.121
GAAGCUACAGAAUCUGGAATT against ARFGAP2 | 0.0672
CCCAUAUGAUUACCCAUUUTT against MYH2 | -0.73
CCUCGUUUGACAUCCACUATT against CTSD | -0.282
GGUUGCGGCUCAGAACAAATT against OAS3 | 0.147
AAAUCGCGACGACUAAAUATT against CCBE1 | 0.964
GACCCGCUUUCUACCGUUATT against ENTPD4 | 0.324
GUUUGAUGGUGAUAAGAAATT against PGD | -1.55 (active)
CAGCAAACCUUUGACCAGATT against U2AF2 | 2.14 (active)
GAACAUUGUUUGUAAGGCUTT against SUOX | -0.0649
GCAAUGAACUCAACAGCUATT against ANGPTL7 | 0
CGAAGUUCACUAUCGAACATT against DNAH11 | 0.104
CAGUGGAUCAAAUAACGCATT against ADAMTS20 | 1.44 (active)
CUCCACUGCUUUUCCAAGATT against DBX2 | 0.244
GGAUGUGGGUUUACUCUUUTT against SLC1A5 | -0.104
CAUCAGCACUAGCACCUCATT against ZNF213 | 1.37 (active)
AGCCCAAGGUGGAACAAUCTT against CREM | -2.37 (active)
GCGAUGAUGUGGAACCUUATT against TBC1D9 | -0.0473
GGCUGUUGGUAACCUGAGATT against TF | 0.192
GGAGCUUCAGGUUGUCCGATT against RPUSD3 | 0.303
CUCUGAUUAUCAUGAGAUATT against SRGAP2 | 0.0323
CCGCUGUUAUCAUUACCAUTT against KIR2DL5B | 1.72 (active)
GCAUCUACCGGAUCCUGAUTT against DDX49 | 0.0816
GGACCAAGAGGAUUGAGUATT against CLSTN2 | 0
CCUGCGUCUCUACAACUAUTT against AURKB | 0.0901
CUAUCAGGGAAAUUACGUATT against ZNF713 | -0.0652
GCAACCCACCAAUAACUAATT against ADAM29 | 0.904

Reference: PubChem BioAssay AID1347426 (Functional Genomics Laboratory (NCATS/FGL), 2020)
